Results on 26 compounds are retold here after PubChem BioAssay (NCI).

The structures appear in SMILES notation. About 83,000 compounds went through this panel and 20% of them were active in at least one assay; those are over-represented in the sample as a whole.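 Activity criterion: percent growth below 10, measured after cells in 96-well plates were exposed to a single compound concentration for 48 hours.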 Unmarked numbers belong to inactive results. Activity calls are given as the source filed them.

Common to all, as to experiment: NCI-60 one-dose screen, 48 h (100 = growth as untreated, 0 = no growth, -100 = all killed)
What all share (conditions): 10 µM unless noted

Assay [1] has as its system DU-145 prostate.
The test system of assay [2] is K-562 leukemia.
For assay [3], the system named is MALME-3M melanoma.
For assay [4], the system named is MDA-MB-231 breast.
The subject of assay [5] is RXF 393 renal.
The test system of assay [6] is SF-268 CNS.
Assay [7] has as its system SF-295 CNS.
Assay [8] relates to SF-539 CNS.
The test system of assay [9] is UACC-257 melanoma.
Assay [10] relates to M14 melanoma.

`O=c1cc(/C(=C2/C=CC=N2)c2ccc[nH]2)c2cc(Cl)ccc2o1`: the growth in assay [1] is 47%; in assay [2], 24.8%; in [3], 66.6%; in [4] it was 71%; in [5] it was -29.1% (active); in [6], 56.4%. For the same compound, the growth was 13.9% in assay [7], 16.1% in assay [8], 38.3% in [9] and 35.5% in [10].

On to `O=C1c2cc3c(cc2-c2c1c1cc(F)c(F)cc1c(=O)n2CCCn1ccnc1)OCO3`, for which the growth in assay [1] is 9.97% (active); in assay [2], 8.61% (active); in [3] it was -4.79% (active); in [4], 13.9%; in [5] it was -22.4% (active); in assay [6], 13.4%. The growth in assay [7] is -12.4% (active); in [8] it was -19.7% (active); in assay [9] it was -28.9% (active); in assay [10], 8.25% (active).

As to `NS(=O)(=O)c1ccc(CN=C2NC(=O)S/C2=C\c2ccc(Br)cc2)cc1`, the growth in assay [1] is 111%; in [2], 102%; in [3] it was 93.8%; in assay [4], 101%; in [5], 105%; in assay [6], 92.3%. Besides, the growth in assay [7] is 102%; in assay [8] it was 92.3%; in assay [9], 102%; in assay [10], 102%.

`O=C1/C(=C/c2ccc(Cl)cc2)SC(=S)N1CCc1ccc(O)cc1`: the growth in assay [1] is 50.2%; in [2], 96.9%; in [3], 81.5%; in assay [4] it was 84%; in assay [5], 94.1%; in assay [6], 85%. Further, the growth in [7] was 102%; in assay [8] it was 80%; in [9] it was 99.5%; in assay [10], 104%.

As for `CN(CCCCCl)P(=O)(OCc1ccc([N+](=O)[O-])o1)C(F)(F)c1ccc(CC(=O)NC[C@@H](O)/C=C\[C@@H](O)[C@H](CO)Cc2ccccc2)cc1` (stereo not given in full), the growth in assay [1] is 105%; in assay [2], 50.2%; in assay [3], 92.1%; in [4], 89.3%; in assay [5], 100%; in [6], 98.5%. Besides, the growth in [7] was 98.3%; in [8], 102%; in assay [9] it was 92.2%; in assay [10], 95.3%.

For `CSc1nc(NCCN2CCOCC2)c(C#N)c(-c2cccc([N+](=O)[O-])c2)n1`, the growth was 106% in assay [1]; 100% in [2]; 98.7% in [3]; 86.3% in assay [4]; 103% in [5]; 96.7% in [6]. Besides, the growth was 99.1% in assay [7], 90.3% in [8], 98.2% in [9] and 101% in [10].

`O=C(COc1cccc(/C=C2\CSc3ccccc3C2=O)c1)Nc1nccs1`: the growth in assay [1] was 106%; in assay [2], -58.1% (active); in assay [3] it was 16.9%; in assay [4], 80.6%; in assay [5] it was 71%; in [6], 43.5%. For the same compound, the growth in assay [7] is 115%; in assay [8] it was 75.3%; in [9] it was 86%; in [10], 39.1%.

For the compound `Cc1ccc(OC(=O)c2ccc(Cl)cc2)cc1`, the growth in [1] was 112%; in assay [2], 96.6%; in assay [3], 101%; in assay [4], 81.7%; in assay [5], 109%; in [6] it was 45.2%. For the same compound, the growth was 93.3% in assay [7], 95% in assay [8], 102% in [9] and 102% in [10].

In the case of `O=[N+]([O-])c1ccc(Nc2nc(NCCN3CCOCC3)ncc2[N+](=O)[O-])cc1`, the growth in assay [1] was 92.5%; in [2], 103%; in assay [3] it was 91%; in [4], 95.8%; in assay [5] it was 63%; in assay [6], 93.8%. Besides, the growth was 98.6% in assay [7], 93.9% in [8], 109% in assay [9] and 95% in [10].

Take `CCC(=O)c1ccc(Cl)s1`: the growth in assay [1] is 111%; in [2], 109%; in assay [3], 115%; in [4], 106%; in assay [5], 115%; in assay [6], 94.8%. In addition, the growth in [7] is 113%; in assay [8] it was 114%; in assay [9] it was 104%; in [10] it was 103%.

As for `CCCc1cc(=O)n2c(C(=O)Nc3cccc(C(=O)OCC)c3)c(C(=O)Nc3ccc(F)cc3)sc2n1`, the growth in assay [1] was 79.9% [30 µM]; in [2] it was 79.7% [30 µM]; in [3], 71.9% [30 µM]; in assay [4], 47% [30 µM]; in assay [5] it was -27.2% [30 µM] (active); in assay [6] it was 57.5% [30 µM]. The growth was 44.5% [30 µM] in assay [7], 33.9% [30 µM] in assay [8], 64.5% [30 µM] in assay [9] and 75.2% [30 µM] in assay [10].

With `CN1CCN(CCCOc2cccc3nc(Nc4ccc(Cl)c(F)c4)ccc23)CC1`, the growth in [1] is 38.8%; in assay [2], -48.6% (active); in [3], 1.94% (active); in assay [4] it was -57.6% (active); in assay [5], 54%; in assay [6], 44.3%. The growth is 46% in assay [7], 16.9% in assay [8], -31% (active) in assay [9] and -27.7% (active) in assay [10].

On to `O=S(=O)(Nc1ccc(NS(=O)(=O)c2ccccc2)c(Cl)c1)c1ccccc1`, for which the growth in assay [1] is 109%; in assay [2] it was 95.4%; in assay [3], 103%; in assay [4], 104%; in [5] it was 108%; in assay [6], 101%. In addition, the growth was 94.6% in assay [7], 105% in assay [8], 103% in [9] and 101% in assay [10].

Turning to `Cc1cc(C)nc(SC2=C(Nc3cccc(Cl)c3)C(=O)N(Cc3ccccc3)C2=O)n1`, the growth in assay [1] was 79.6% [30 µM]; in assay [2] it was 51.8% [30 µM]; in [3] it was 91.9% [30 µM]; in [4] it was 61.2% [30 µM]; in [5], 72.6% [30 µM]; in [6], 66.8% [30 µM]. The growth was -12.3% [30 µM] (active) in assay [7], 69.7% [30 µM] in [8], 71.7% [30 µM] in [9] and 74.8% [30 µM] in assay [10].

`O=C(O)c1c(=O)cccc2ssc12`: the growth in [1] was -64.5% (active); in [2], 4.02% (active); in assay [3] it was -58.3% (active); in [4], -57.3% (active); in assay [5] it was -66.8% (active); in assay [6] it was -38.6% (active). Further, the growth in assay [7] is -6.02% (active); in [8], -18.6% (active); in assay [9], 54.1%; in assay [10] it was 3.29% (active).

Consider `Cn1c(=O)c2c(nc3n(-c4ccc(Cl)cc4Cl)c(Sc4nc(-c5ccccc5)c(C#N)c(=O)[nH]4)cn23)n(C)c1=O`, for which the growth is 50.5% in assay [1]; 84% in [2]; 45.2% in assay [3]; 27.7% in assay [4]; 59.1% in assay [5]; 61.9% in assay [6]. For the same compound, the growth was 44.4% in assay [7], 30.6% in assay [8], 99.9% in [9] and 84% in [10].

On to `O=C1/C(=C(/c2ccccc2)N2CCOCC2)Cc2ccccc21`, for which the growth in [1] was -42.4% (active); in assay [2] it was 35.2%; in assay [3], 9.61% (active); in assay [4], 8.95% (active); in assay [5], 42%; in assay [6], 11.3%. Besides, the growth in [7] is 75.8%; in assay [8], -45.6% (active); in [9], 65.4%; in assay [10], -34.7% (active).

For the compound `N=C(N)c1ccc(-c2ccc(-c3ccc4ccccc4c3)s2)s1`, the growth in [1] is -85.4% (active); in assay [2], -47.2% (active); in assay [3] it was 85.9%; in assay [4] it was -36.8% (active); in assay [5], -55.1% (active); in [6], -6.87% (active). Moreover, the growth in [7] is 22.3%; in assay [8], 73.8%; in assay [9], 77%; in [10], 39.7%.

Turning to `Cc1[nH]c(-c2cc(N)ccc2Cl)c2c1C(=O)CCCC2`, the growth in assay [1] is 66.3%; in assay [2] it was 23.2%; in [3], 32.4%; in assay [4], 22%; in assay [5], 19.6%; in assay [6], 53.5%. The growth in assay [7] was 31.8%; in assay [8] it was 25.3%; in assay [9], 18.6%; in [10], 39.3%.

Turning to `COc1ccc(-n2nc(C)c3c(Nc4ccc(NC(=O)Nc5c(Cl)cccc5Cl)cc4)ncnc32)cc1`, the growth in [1] was 51.4%; in [2], 79.1%; in assay [3], 31.3%; in assay [4], 30.6%; in assay [5], 26.2%; in [6], 59.4%. In addition, the growth in assay [7] was 85.2%; in assay [8], 30%; in [9], 53%; in assay [10] it was 82.2%.

For the compound `CC1=NN(c2nc(-c3ccc(Cl)cc3)c(C#N)c(N3CCOCC3)n2)C(=O)C1`, the growth in assay [1] was 102%; in [2] it was 101%; in [3], 42%; in assay [4], 91.9%; in assay [5], 43.4%; in assay [6], 91.1%. The growth in assay [7] was 103%; in assay [8] it was 97.9%; in assay [9], 99.9%; in assay [10], 90%.

In the case of `CCOC(=O)c1sc2nc(-c3cccc(O)c3)nc(N3CCOCC3)c2c1C`, the growth in assay [1] is 38.9%; in [2], 60.5%; in [3], 62.7%; in [4], 47.6%; in assay [5], 18.4%; in [6], 48.9%. The growth is 81% in assay [7], 51.3% in [8], 82.6% in [9] and 69.2% in assay [10].

As for `FC(F)(F)c1nc2c(NCc3ccc(-c4ccccc4)cc3)cccc2[nH]1`, the growth was 81.2% in assay [1]; 6.87% (active) in assay [2]; 71.4% in [3]; 57.7% in [4]; 85.7% in [5]; 76.5% in assay [6]. Further, the growth was 88.9% in [7], 81.3% in assay [8], 87.7% in assay [9] and 90.1% in assay [10].

For the compound `Cc1ncc(C(=O)Nc2ccc(CN3CCN(C)CC3)c(C(F)(F)F)c2)cc1C#Cc1cnc2cccnn12`, the growth in assay [1] is 5.5% (active); in [2], 0.556% (active); in [3] it was -72% (active); in assay [4] it was -1.12% (active); in [5] it was -58.1% (active); in [6] it was -29.8% (active). The growth is 8.94% (active) in [7], -52.2% (active) in assay [8], -2.41% (active) in assay [9] and -79.9% (active) in assay [10].

`COc1cc(C(=O)Oc2ccccc2OC(=O)c2cc(OC)c(OC)c(OC)c2)cc(OC)c1OC`: the growth is 109% in assay [1]; 100% in assay [2]; 130% in assay [3]; 85.5% in [4]; 89.5% in assay [5]; 84% in assay [6]. Further, the growth in assay [7] was 115%; in [8], 88.5%; in assay [9], 86.7%; in [10] it was 116%.

As to `COc1ccc(CCNc2nc3c(c(=O)n(Cc4ccc(Br)cc4)c(=O)n3C)n2C)cc1OC`, the growth in assay [1] was 107%; in [2] it was 69.8%; in [3], 87.2%; in assay [4], 81.9%; in assay [5] it was 120%; in assay [6], 92.6%. Moreover, the growth in assay [7] is 89.1%; in assay [8], 88.5%; in assay [9], 92.4%; in [10], 101%.
